# Measurements reported in the supplement of paper PMC4840960.
# ± gives the standard deviation of the averaged measurements.
# Tested on: E18 rat cortical neuron-glia co-culture
# Assay: fiber score / MBP score (myelination specific beyond OL differentiation) (ratio); higher = more myelination-specific MBP alignment
# Settings: 1 µM; treatment time: 8 days (DIV5-DIV13)
# Method in brief: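 Library compounds were applied at 1 or 5 µM in myelination medium, DIV5 to DIV13, to primary E18 rat cortical co-cultures grown at 20,000 cells/well in 96-well plates. After 4 % paraformaldehyde fixation and MBP/Olig2/DAPI immunostaining, four 10X fields per well in duplicate wells were scored. Each value is continuous MBP fiber length per Olig2+ nucleus divided by thresholded MBP area × intensity per Olig2+ nucleus.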
row,SMILES,fiber score / MBP score
1,CN(C)CCc1c[nH]c2ccc(Cn3cncn3)cc12 [Rizatriptan],0.516
2,NS(=O)(=O)c1cc(C2(O)NC(=O)c3ccccc32)ccc1Cl (stereo not given) [Chlorthalidone],1.29
3,COc1cc2nc(N(C)CCCNC(=O)C3CCCO3)nc(N)c2cc1OC (stereo not given) [Alfuzosin],0.472
4,CCCCN1CCCC1CNC(=O)c1cc(C#N)c2ccccc2c1OC (stereo not given) [Nafadotride],0.516
5,CC(C)(C)NC(=O)[C@H]1CC[C@H]2[C@@H]3CC[C@H]4NC(=O)C=C[C@]4(C)[C@H]3CC[C@]12C [Finasteride],0.7
6,C[C@H]1c2cccc(O)c2C(=O)C2=C(O)[C@]3(O)C(=O)C(C(N)=O)=C(O)[C@@H](N(C)C)[C@@H]3[C@@H](O)[C@@H]21 [Doxycycline],0.798
7,CCc1nn(CCCN2CCN(c3cccc(Cl)c3)CC2)c(=O)n1CCOc1ccccc1 [Nefazodone],0.932
8,Cc1ccsc1C(=CCCN1CCC[C@@H](C(=O)O)C1)c1sccc1C [Tiagabine],0.656
9,CC(C)(C)NCC(O)c1ccc(O)c(CO)c1 (stereo not given) [Albuterol],0.654
10,C[C@]12CCC(=O)C=C1CC[C@@H]1[C@@H]2[C@@H](O)C[C@@]2(C)[C@H]1CC[C@]2(O)C(=O)CO [Hydrocortisone],0.712 ± 0.026
11,CC(C)c1ccc2oc3nc(N)c(C(=O)O)cc3c(=O)c2c1 [Amlexanox],0.826
12,OC(c1cc(C(F)(F)F)nc2c(C(F)(F)F)cccc12)C1CCCCN1 (stereo not given) [Mefloquine],0.726
13,Cc1sc(N)c(C(=O)c2cccc(C(F)(F)F)c2)c1C,0.681
14,NS(=O)(=O)c1cc2c(cc1Cl)N=CNS2(=O)=O [Chlorothiazide],1.05
15,c1ccc2c(CC3=NCCN3)cccc2c1 [Naphazoline],1.1
16,CCCNC(C)C(=O)Nc1ccccc1C (stereo not given) [Prilocaine],0.73
17,Cc1ncc([N+](=O)[O-])n1CCO [Metronidazole],0.862
18,O=C1CC2(CCCC2)CC(=O)N1CCNCC1COc2ccccc2O1 (stereo not given) [Binospirone],0.768
19,c1ccc2c(c1)CCCC2C1=NCCN1 (stereo not given) [Tyzine],0.783
20,Cc1cccc(Nc2ccncc2S(=O)(=O)NC(=O)NC(C)C)c1 [Torsemide],0.837
21,O=C1N(c2ccccc2)c2ccccc2C1(Cc1ccncc1)Cc1ccncc1 [Linopirdine],0.779
22,c1cnc(N2CCN(Cc3ccc4c(c3)OCO4)CC2)nc1 [Piribedil],0.774
23,CN1CCN(c2c(F)cc3c(=O)c(C(=O)O)cn4c3c2SCC4)CC1 [Rufloxacin],1.05
24,OC[C@H]1O[C@@H](Oc2cc(O)cc(/C=C/c3ccc(O)cc3)c2)[C@H](O)[C@@H](O)[C@@H]1O [Polydatin],0.578
25,CC[C@H](C)C(=O)O[C@H]1C[C@H](O)C=C2C=C[C@H](C)[C@H](CC[C@@H](O)C[C@@H](O)CC(=O)O)[C@H]21 [Pravastatin],0.899
26,COc1ccc(OC)c(C(O)CNC(=O)CN)c1 (stereo not given) [Midodrine],0.492

# Same assay, conditions: 5 µM; treatment time: 8 days (DIV5-DIV13)
row,SMILES,fiber score / MBP score
1,COc1ccc(C(=O)NCc2ccc(OCCN(C)C)cc2)cc1OC [Itopride],0.693
2,C#C[C@]1(O)CC[C@H]2[C@@H]3CCC4=CC(=O)CC[C@@H]4[C@H]3CC[C@@]21CC [Levonorgestrel],1.12
3,CNCCCCOc1ccccc1Cc1ccccc1 [Bifemelane],0.543
4,Cc1onc(-c2ccccc2)c1-c1ccc(S(N)(=O)=O)cc1 [Valdecoxib],0.733
5,CC(Cc1ccccc1)(NC(=O)CN)c1ccccc1 (stereo not given) [Remacemide],0.749
6,CO/N=C(\C(=O)N[C@@H]1C(=O)N2C(C(=O)O)=C(COC(C)=O)CS[C@H]12)c1csc(N)n1 [Cefotaxime],0.671
7,CC(C(=O)O)c1ccc(-c2ccccc2)c(F)c1 (stereo not given) [Flurbiprofen],0.793 ± 0.03
8,CCn1cc(C(=O)O)c(=O)c2ccc(C)nc21 [Nalidixic Acid],0.797
9,COc1ccc([C@@H]2Sc3ccccc3N(CCN(C)C)C(=O)[C@@H]2OC(C)=O)cc1 [Diltiazem],0.558
10,Cc1cccc(C)c1OCC(C)N (stereo not given) [Mexiletine],0.965
11,COc1ccc(-c2oc3c(CC=C(C)C)c(O[C@@H]4O[C@H](CO)[C@@H](O)[C@H](O)[C@H]4O)cc(O)c3c(=O)c2O[C@@H]2O[C@@H](C)[C@H](O)[C@@H](O)[C@H]2O)cc1 [Icariin],0.958
12,CC(=O)/N=c1/sc(S(N)(=O)=O)nn1C [Methazolamide],0.672
13,C[C@H](CCC(=O)O)[C@H]1CC[C@H]2[C@@H]3C(=O)C[C@@H]4CC(=O)CC[C@]4(C)[C@H]3CC(=O)[C@]12C [Dehydrocholic Acid],0.662
14,CN(C)CCc1c[nH]c2ccc(Cn3cncn3)cc12 [Rizatriptan],0.414
15,NS(=O)(=O)c1cc(C2(O)NC(=O)c3ccccc32)ccc1Cl (stereo not given) [Chlorthalidone],1.09
16,COc1cc2nc(N(C)CCCNC(=O)C3CCCO3)nc(N)c2cc1OC (stereo not given) [Alfuzosin],0.636
17,CCCCN1CCCC1CNC(=O)c1cc(C#N)c2ccccc2c1OC (stereo not given) [Nafadotride],0.414
18,CC(C)(C)NC(=O)[C@H]1CC[C@H]2[C@@H]3CC[C@H]4NC(=O)C=C[C@]4(C)[C@H]3CC[C@]12C [Finasteride],0.898
19,C[C@H]1c2cccc(O)c2C(=O)C2=C(O)[C@]3(O)C(=O)C(C(N)=O)=C(O)[C@@H](N(C)C)[C@@H]3[C@@H](O)[C@@H]21 [Doxycycline],0.815
20,CCc1nn(CCCN2CCN(c3cccc(Cl)c3)CC2)c(=O)n1CCOc1ccccc1 [Nefazodone],0.76

row,SMILES,fiber score / MBP score
1,Cc1ccsc1C(=CCCN1CCC[C@@H](C(=O)O)C1)c1sccc1C [Tiagabine],0.716
2,CC(C)(C)NCC(O)c1ccc(O)c(CO)c1 (stereo not given) [Albuterol],0.789
3,C[C@]12CCC(=O)C=C1CC[C@@H]1[C@@H]2[C@@H](O)C[C@@]2(C)[C@H]1CC[C@]2(O)C(=O)CO [Hydrocortisone],0.656 ± 0.11
4,CC(C)c1ccc2oc3nc(N)c(C(=O)O)cc3c(=O)c2c1 [Amlexanox],1.05
5,OC(c1cc(C(F)(F)F)nc2c(C(F)(F)F)cccc12)C1CCCCN1 (stereo not given) [Mefloquine],0.574
6,Cc1sc(N)c(C(=O)c2cccc(C(F)(F)F)c2)c1C,0.698
7,NS(=O)(=O)c1cc2c(cc1Cl)N=CNS2(=O)=O [Chlorothiazide],0.841
8,c1ccc2c(CC3=NCCN3)cccc2c1 [Naphazoline],1.06
9,CCCNC(C)C(=O)Nc1ccccc1C (stereo not given) [Prilocaine],1.1
10,Cc1ncc([N+](=O)[O-])n1CCO [Metronidazole],0.794
11,O=C1CC2(CCCC2)CC(=O)N1CCNCC1COc2ccccc2O1 (stereo not given) [Binospirone],0.49
12,c1ccc2c(c1)CCCC2C1=NCCN1 (stereo not given) [Tyzine],0.873
13,Cc1cccc(Nc2ccncc2S(=O)(=O)NC(=O)NC(C)C)c1 [Torsemide],0.949
14,O=C1N(c2ccccc2)c2ccccc2C1(Cc1ccncc1)Cc1ccncc1 [Linopirdine],0.73
15,c1cnc(N2CCN(Cc3ccc4c(c3)OCO4)CC2)nc1 [Piribedil],0.712
16,CN1CCN(c2c(F)cc3c(=O)c(C(=O)O)cn4c3c2SCC4)CC1 [Rufloxacin],0.68
17,OC[C@H]1O[C@@H](Oc2cc(O)cc(/C=C/c3ccc(O)cc3)c2)[C@H](O)[C@@H](O)[C@@H]1O [Polydatin],0.769
18,CC[C@H](C)C(=O)O[C@H]1C[C@H](O)C=C2C=C[C@H](C)[C@H](CC[C@@H](O)C[C@@H](O)CC(=O)O)[C@H]21 [Pravastatin],0.809
19,COc1ccc(OC)c(C(O)CNC(=O)CN)c1 (stereo not given) [Midodrine],0.885
